Source: PubChem (several laboratories)
NRP1-CendR mod = modulators of CendR peptide binding to NRP-1, primary screen, biochemical, fluorescence polarization, uHTS; FAM-RPARPAR peptide binding to NRP-1; inhibition, % at 25 µM; Neuropilin-1 (Homo sapiens), O14786; actives 0.85% (n = 360,000);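 active means inhibition or corrected inhibition above about 18%, plus a signal ratio from 0.5 to 1.5, limit read from the data, passing the limit was not always enough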
FID counter = compounds displacing fluorescent DNA intercalator, primary screen, artefact control for HCV NS3 helicase inhibitor project, biochemical, FID fluorescence. actives 0.17% (n = 290,000). inhibition, % at 7.9 µM. DNA fluorescent intercalator displacement; in the data active means inhibition above about 37%;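 further: higher means more ethidium bromide displaced from hairpin DNA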
RAD54 inh = inhibitors of human RAD54 branch migration, primary screen, biochemical, fluorescence, single point; inhibition, % at 10.4 µM; DNA repair and recombination protein RAD54-like (Homo sapiens), Q92698; actives 0.14% (n = 360,000); RAD54 Holliday junction branch migration, FAM/BHQ fluorescence;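 active means mean normalized replicate activity at least 40 and at least half of replicates scoring 40 or more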;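 further: inhibitors cause a drop in the FAM fluorescence signal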
Target sequence (Q92698 whole entry, looked up): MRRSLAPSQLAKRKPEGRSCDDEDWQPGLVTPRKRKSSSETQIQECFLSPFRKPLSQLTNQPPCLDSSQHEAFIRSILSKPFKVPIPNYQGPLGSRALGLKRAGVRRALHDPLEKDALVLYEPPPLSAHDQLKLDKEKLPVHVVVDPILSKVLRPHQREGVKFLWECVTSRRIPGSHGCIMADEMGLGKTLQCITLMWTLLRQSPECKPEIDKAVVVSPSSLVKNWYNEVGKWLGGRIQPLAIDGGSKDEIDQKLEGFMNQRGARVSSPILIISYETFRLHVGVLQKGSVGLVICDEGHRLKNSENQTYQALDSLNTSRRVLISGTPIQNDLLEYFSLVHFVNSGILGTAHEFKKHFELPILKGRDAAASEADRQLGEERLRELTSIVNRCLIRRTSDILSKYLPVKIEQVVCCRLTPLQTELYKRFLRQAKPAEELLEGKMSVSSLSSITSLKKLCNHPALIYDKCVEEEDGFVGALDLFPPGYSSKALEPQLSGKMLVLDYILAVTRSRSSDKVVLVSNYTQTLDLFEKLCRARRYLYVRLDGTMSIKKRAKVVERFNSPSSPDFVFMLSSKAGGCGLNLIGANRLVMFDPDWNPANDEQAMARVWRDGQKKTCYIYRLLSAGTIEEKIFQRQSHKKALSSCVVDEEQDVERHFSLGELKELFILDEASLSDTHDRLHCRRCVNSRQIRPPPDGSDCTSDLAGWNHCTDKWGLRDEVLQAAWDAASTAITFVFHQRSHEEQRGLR
RAD52 anneal inh = RAD52 DNA annealing inhibitors, primary screen, biochemical, FRET, single point, set 2 | DNA repair protein RAD52 homolog (Homo sapiens), P43351 | recombinant RAD52 DNA annealing, FRET fluorescence | inhibition, % at 18.7 µM | actives 0.46% (n = 360,000);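 active means every replicate showing at least 50% inhibition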
miR-122 sensor = miR-122 Renilla sensor signal increase in Huh7, primary screen, miR-122 inhibitor project, cell-based, single point, plate reader; Huh7 miR-122 Renilla luciferase sensor, 48 h; neutral wells = 0, positive control = 100; activation (reporter increase), % at 12.5 µM; actives 0.3% (n = 340,000);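 active means mean replicate activation score at least 90 and every replicate individually at or above 90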;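 further: higher luciferase means less miR-122 activity so hits act as miR-122 inhibitors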
N-glyco inh = increase of ERlucT glycosylation luciferase signal, primary screen, N-linked glycosylation inhibitor project, D54 ERlucT cells, luminescence, set 2; D54 ERlucT glycosylation luciferase reporter, 24 h; percent of 100 nM tunicamycin response; reporter increase, % at 12.5 µM; actives 0.23% (n = 360,000); AID 588692, 2011;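 active means mean luciferase reporter signal, scaled so untreated is 0 and the glycosylation-blocking control 100, at or above a set limit in every replicate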;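 further: luciferase carries N-glycosylation sites so blocking glycosylation raises the light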
Each line names hits and unclear results; the compound was inactive in the other large screens; ! = not active in a repeat. In the library only some 1.5% were active in any assay of this set; here they are far more common.

C[C@H]1CCCCO[C@H](CN(C)Cc2ccccc2)[C@@H](C)CN([C@@H](C)CO)C(=O)c2cc(NC(=O)Nc3ccc(F)cc3)ccc2O1	none (no result: NRP1-CendR mod, FID counter, N-glyco inh)
COc1ccc2c3c(n(C)c2c1)[C@@H](CO)N(C(=O)C1CC1)CC31CN(C(=O)Nc2cccc(F)c2)C1	none (no result: NRP1-CendR mod, FID counter, RAD54 inh, miR-122 sensor, N-glyco inh)
Cc1ccc(NC2=CC(=O)CCC2)cc1C	NRP1-CendR mod 46 (no result: RAD52 anneal inh)
COc1ccc(S(=O)(=O)Nc2ccc3c(c2)C(=O)N([C@@H](C)CO)C[C@H](C)[C@H](CN(C)C(=O)Nc2cccc4ccccc24)OCCCC[C@@H](C)O3)cc1	none (no result: NRP1-CendR mod, FID counter, RAD54 inh, miR-122 sensor, N-glyco inh)
N=C1CCC(=N)c2c1c(O)c1ccccc1c2O	NRP1-CendR mod 27 (no result: RAD54 inh, RAD52 anneal inh)
CC1Cn2c(nnc2-c2ccccc2O)S1 (configuration not stated)	none
CN1CCN(CC(=O)n2c3c(c4ccccc42)CCCC3)CC1	none (no result: RAD54 inh, RAD52 anneal inh)
C=CCN1C=C2C(=O)C(C)(OC(=O)CCC(=O)OC)C(=O)C=C2C=C1C1CC1 (configuration not stated)	NRP1-CendR mod 37.9 (no result: FID counter)
O=S(=O)(NCc1ccncc1)c1ccc(F)c(F)c1	none (no result: FID counter)
COc1cccc(S(=O)(=O)Nc2ccc3c(c2)[C@H]2C[C@@H](CC(=O)NC4CCCCC4)O[C@H](CO)[C@H]2O3)c1	RAD52 anneal inh 67 (no result: NRP1-CendR mod, FID counter, N-glyco inh)
CN(C)/C(=N\S(=O)(=O)c1ccc(F)cc1)c1ccccc1	none (no result: miR-122 sensor)
O=C1c2cc(Cl)ccc2OC2(CCNCC2)C12CC(c1ccccc1)=NO2 (configuration not stated)	none (no result: FID counter)
COc1ccc(C)cc1S(=O)(=O)Nc1cc(Cl)ccc1Cl	miR-122 sensor 214.7 (no result: RAD52 anneal inh)
CNC(=O)c1cccc(NC(=O)c2ccccc2OCc2ccccc2)c1	N-glyco inh 27 (no result: miR-122 sensor)
O=C(C[C@@H]1CC[C@H]2[C@@H](COC[C@H](O)CN2S(=O)(=O)c2ccc(F)cc2)O1)NCC1CCCCC1	RAD52 anneal inh 89 (no result: NRP1-CendR mod, FID counter, N-glyco inh)
O=C(Nc1ccc(Cl)c(C(F)(F)F)c1)[C@@H]1CC=C[C@@H]2CCN(C3CCCCC3)C(=O)[C@@H]21	none (no result: FID counter)
CCCCCOC(=O)c1[nH]c2c(c1C)C(=O)CC(c1ccco1)C2 (configuration not stated)	miR-122 sensor 121 (no result: RAD52 anneal inh)
CC(C)(C)OC(=O)C[C@@H]1C/C=C\C[C@@H](CC(=O)NCCO)C(=O)NC[C@@H](c2ccccc2)OC1=O	NRP1-CendR mod 18 (no result: FID counter)
COc1ccc(NC(=O)/C=C/c2cccc(F)c2)cn1	NRP1-CendR mod 19 (no result: RAD52 anneal inh)
Cc1onc(-c2c(Cl)cccc2Cl)c1C(=O)N[C@@H]1C(=O)N2[C@@H]1SC(C)(C)[C@@H]2C(=O)O	N-glyco inh 31!
CCN(CC)CCCNC(=O)C1c2ccccc2C(=O)N1Cc1ccc(C)cc1 (configuration not stated)	NRP1-CendR mod 18.8 (no result: RAD52 anneal inh)
COc1ccc(S(=O)(=O)NC(C)C(=O)Nc2ccc3c(c2)OCCO3)cc1OC (configuration not stated)	none (no result: RAD54 inh)
CC(C)Nc1ccc(C(CC(N)=O)NC(=O)c2ccc(Br)cc2)cc1[N+](=O)[O-] (configuration not stated)	N-glyco inh 49 (no result: FID counter)
CCCOc1ccc(/C(O)=C2/C(=O)C(=O)N(CCCOC)C2c2cccnc2)cc1 (configuration not stated)	NRP1-CendR mod 27.7 (no result: RAD52 anneal inh)
C#CCOCCOCCOCCNc1nc(N2CCN(C(=O)C(Cc3ccc(O)cc3)n3cc(C(N)CC(C)C)nn3)CC2)nc(N2CCN(C(=O)C(Cc3cc4ccccc4[nH]3)n3cc(C(N)Cc4ccc(O)cc4)nn3)CC2)n1 (configuration not stated)	FID counter 40 (no result: NRP1-CendR mod, RAD54 inh, RAD52 anneal inh, miR-122 sensor, N-glyco inh)
O=C(Nc1ccc(C(F)(F)F)cc1)c1cc(S(=O)(=O)NCC2COc3ccccc3O2)ccc1F (configuration not stated)	NRP1-CendR mod 82
CNC[C@@H]1Oc2c(NS(=O)(=O)c3ccc(C)cc3)cccc2C(=O)N([C@@H](C)CO)C[C@@H]1C	none (no result: NRP1-CendR mod, FID counter, N-glyco inh)
CCOC(=O)c1ccc(NC(=O)C2CC3CCC2C3)cc1 (configuration not stated)	none (no result: FID counter)
C[C@H](CO)N1C[C@H](C)[C@H](CN(C)C(=O)Nc2ccc(C(F)(F)F)cc2)Oc2c(NS(=O)(=O)c3cccs3)cccc2C1=O	none (no result: NRP1-CendR mod, FID counter, N-glyco inh)
Cc1cc(=O)[nH]c(Nc2ccc(N(C)C)cc2)n1	none
COc1ccc(-c2c(-c3cccc(C)c3)oc3ccc(-c4ccc5c(c4)OCO5)cc23)cn1	none (no result: FID counter, RAD52 anneal inh)
CC(C)(C)n1nc(-c2ccc(F)cc2)c2c(N)ncnc21	NRP1-CendR mod 67 (no result: RAD52 anneal inh, miR-122 sensor)
C[C@@H]1CCCCO[C@H](CN(C)C(=O)CCCN(C)C)[C@@H](C)CN([C@H](C)CO)C(=O)c2cc(NS(=O)(=O)c3ccc(Cl)cc3)ccc2O1	none (no result: NRP1-CendR mod, FID counter, N-glyco inh)
COc1cccc(-n2c(=O)n(Cc3ccccc3)c(=O)c3[nH]cnc32)c1	NRP1-CendR mod 22 (no result: RAD54 inh, miR-122 sensor)
C#CCOCCOCCOCCNc1nc(N2CCN(C(=O)[C@H](CCCCN)n3cc([C@@H](N)CO)nn3)CC2)nc(N2CCN(C(=O)[C@H](Cc3cc4ccccc4[nH]3)n3cc([C@@H](N)CC(C)C)nn3)CC2)n1	FID counter 49 (no result: NRP1-CendR mod, RAD54 inh, RAD52 anneal inh, miR-122 sensor, N-glyco inh)
CCN(CC)c1ccc(/C=C/c2cccc[n+]2C)c(OC)c1	N-glyco inh 27.8 (no result: miR-122 sensor)
Clc1ccc2c(NCCNC3CCCCC3)ccnc2c1	none (no result: FID counter)
O=C(NCCC(=O)N1CCN(c2ccccn2)CC1)c1ccc([N+](=O)[O-])cc1	none (no result: FID counter, miR-122 sensor)
CCOc1ccc2nc(NCCNC(=O)Nc3ccccc3)c(C#N)cc2c1	none (no result: RAD52 anneal inh)
COCCNC(=S)Nc1ccc2nc(N3CCCC3)cc(C)c2c1	none (no result: RAD52 anneal inh)
COCC(=O)Nc1ccc2c(c1)[C@H]1C[C@H](CC(=O)NCc3ccc(Cl)cc3)O[C@@H](CO)[C@H]1O2	none (no result: NRP1-CendR mod, FID counter, RAD54 inh, RAD52 anneal inh, N-glyco inh)
COC(=O)c1c(NC(=O)c2ccccc2)sc(Cc2ccccc2)c1C	none (no result: RAD52 anneal inh)
Cc1ccc2nc(-c3ccc(SCC(=O)Nc4nnc(C)s4)nc3)[nH]c2c1	N-glyco inh 102 (no result: RAD54 inh, RAD52 anneal inh, miR-122 sensor)
C[C@@H](NC(=O)[C@@H]1N[C@@H]2c3ccc(C4=CCCCC4)c(=O)n3C[C@@H]2[C@H]1CO)c1ccccc1	none (no result: NRP1-CendR mod, FID counter, N-glyco inh)
C[C@@H]1CN([C@H](C)CO)C(=O)c2cc(NC(=O)C3CC3)ccc2O[C@H]1CN(C)C(=O)Nc1ccc(F)cc1	none (no result: NRP1-CendR mod, FID counter, N-glyco inh)
COC(=O)c1c(NS(=O)(=O)Cc2ccccc2)sc2c1CCCC2	none (no result: RAD52 anneal inh)
C[C@@H](NC(=O)c1ncn2c1c(=O)[nH]c1ccc(Br)cc12)c1ccccc1	N-glyco inh 33 (no result: FID counter)
COc1ccc(/C=C/c2cccc[n+]2C)c(O)c1	none
COC(=O)CCC(=O)OC1(C)C(=O)C=C2C=C(C3CC3)N(CCCCO)C=C2C1=O (configuration not stated)	NRP1-CendR mod 20.8 (no result: FID counter, miR-122 sensor)
COCC(=O)Nc1ccc2c(c1)OC[C@H](C)N(Cc1cncnc1)C[C@@H](C)[C@@H](OC)CN(C)C2=O	none (no result: NRP1-CendR mod, FID counter, RAD54 inh, RAD52 anneal inh, N-glyco inh)
CCN1CCN(c2cc(C)c3cc(NC(=S)N4CCCC4)ccc3n2)CC1	none (no result: RAD54 inh, miR-122 sensor)
